Compounds without any hit were thinned out: in the full panel of roughly 79,000, 15% have a hit. The source made the active and inactive calls. Cut-off read from the data, not from the text of the source: active = growth inhibition above about 70%; inactive = the rest.
Experiments:
[1] = NCI Yeast Anticancer Drug Screen. Data for the rad52 strain (AID 147);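 note: 0% = growth of vehicle-treated control cultures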; settings: S. cerevisiae rad52 mutant growth inhibition, hits give high values
Method in brief: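 Growth of repair-deficient yeast cells was compared between compound-treated and vehicle-treated cultures to give percent inhibition.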

[2] = NCI Yeast Anticancer Drug Screen. Data for the wt1 strain (AID 149);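 note: 0% = growth of vehicle-treated wt1 cultures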; settings: S. cerevisiae wt1 strain (SPY 50644) growth inhibition, hits give high values
Method in brief: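 Yeast wt1 strain exposed to compounds; growth inhibition measured relative to vehicle-treated controls.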

[3] = NCI Yeast Anticancer Drug Screen. Data for the rad50EPP+ strain (AID 151);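 note: 0% = growth of vehicle-treated control cultures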; settings: S. cerevisiae rad50 mutant strain, hits give high values
Method in brief: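 Measured: growth inhibition of rad50EPP+ yeast. Reference: vehicle-treated controls. Screen uses strains with defined genetic alterations in DNA damage repair or cell cycle control.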

[4] = NCI Yeast Anticancer Drug Screen. Data for the mgt1 strain (AID 153); settings: S. cerevisiae mgt1 mutant growth inhibition, hits give high values
Method in brief: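 Compounds were applied to mgt1 mutant yeast, and growth was then compared against vehicle-treated control cultures to give percent inhibition.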

[5] = NCI Yeast Anticancer Drug Screen. Data for the rad50 strain (AID 155);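 note: 0% = growth of vehicle-only cultures of the same strain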; settings: S. cerevisiae rad50 strain growth inhibition, hits give high values
Method in brief: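 Yeast carrying a defined DNA repair defect were exposed to test compounds, and growth was compared with vehicle-treated controls to give percent inhibition.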

[6] = NCI Yeast Anticancer Drug Screen. Data for the mec2-1 strain (AID 157); settings: S. cerevisiae mec2-1 strain, hits give high values
Method in brief: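 Compounds were applied to mec2-1 yeast cells. Their growth was then compared with that of vehicle-treated cultures to give growth inhibition.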

[7] = NCI Yeast Anticancer Drug Screen. Data for the rad14 strain (AID 159);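 note: 0% = growth of vehicle-treated control cultures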; settings: S. cerevisiae rad14 strain growth inhibition, hits give high values
Method in brief: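 Yeast cells carrying a defined DNA-repair defect were exposed to compounds, and growth inhibition was calculated relative to vehicle-treated control cultures.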

[8] = NCI Yeast Anticancer Drug Screen. Data for the sgs1 mgt1 strain (AID 161);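 note: 0% = growth of cultures given vehicle only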; settings: S. cerevisiae sgs1 mgt1 strain, hits give high values
Method in brief: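 Percent growth inhibition was derived by comparing compound-exposed mutant yeast with vehicle-exposed cultures. The strain carries alterations in DNA damage repair.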

[9] = NCI Yeast Anticancer Drug Screen. Data for the cln2 rad14 strain (AID 165);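 note: 0% = growth equal to vehicle treated cultures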; settings: S. cerevisiae cln2 rad14 strain, hits give high values
Method in brief: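 Strain: cln2 rad14 yeast, altered in cell cycle control and DNA damage repair. Read-out: growth inhibition vs vehicle.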

[10] = NCI Yeast Anticancer Drug Screen. Data for the bub3 strain (AID 167); settings: S. cerevisiae bub3 mutant strain, hits give high values
Method in brief: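 Compounds were applied to a genetically altered yeast strain carrying a cell-cycle control defect. Growth inhibition was scored against vehicle-treated controls.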

[11] = NCI Yeast Anticancer Drug Screen. Data for the wt2 strain (AID 169);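 note: 0% = growth of vehicle-treated yeast cultures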; settings: S. cerevisiae wt2 strain growth inhibition, hits give high values
Method in brief: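 Growth of compound-treated yeast is measured and expressed as inhibition relative to vehicle-only controls.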

[12] = NCI Yeast Anticancer Drug Screen. Data for the mlh1 strain (AID 171);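 note: 0% = growth of vehicle-treated control cultures of the same strain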; settings: S. cerevisiae mlh1 strain growth inhibition, hits give high values
Method in brief: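 Test agents were incubated with yeast bearing a defined DNA damage repair or cell cycle control alteration; values are growth inhibition normalised to vehicle-treated cultures.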

[13] = NCI Yeast Anticancer Drug Screen. Data for the sgs1 strain (AID 173);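 note: 0% = growth of vehicle-only control cultures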; settings: S. cerevisiae sgs1 mutant, hits give high values
Method in brief: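 Strain with an altered DNA repair or cell cycle pathway exposed to compound. Growth then measured. Value = inhibition versus vehicle control.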

[14] = NCI Yeast Anticancer Drug Screen. Data for the mlh1 rad18 strain (AID 175); settings: S. cerevisiae mlh1 rad18 strain growth inhibition, hits give high values
Method in brief: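 A repair-deficient yeast strain is exposed to test compound, and growth is scored relative to vehicle-treated controls.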

[15] = NCI Yeast Anticancer Drug Screen. Data for the rad18 strain (AID 177); settings: S. cerevisiae rad18 mutant growth inhibition, hits give high values
Method in brief: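 DNA-repair-defective yeast; compound treatment; growth inhibition scored against vehicle.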

[16] = at 5.0 µM (retest, dose inferred, filed as 0.5)
[17] = at 50.0 µM (retest, dose inferred, filed as 5.0)

Measured: growth inhibition

O=C(OCCN1CCCCCC1)C(c1ccsc1)C1CCCCC1 (stereo not drawn)
active: [5]; at 50.0 µM 81.9% | [8]; at 50.0 µM 84% | [9]; [16] 81% | [10]; [17] 88% | [10]; at 50.0 µM 83% | [10]; at 100.0 µM 79% | [11]; at 100.0 µM 72% | [14]; at 50.0 µM 79.4%
inactive: [1]; at 1.2 µM 15% | [1]; at 3.7 µM 14% | [1]; at 11.0 µM 50% | [1]; at 33.0 µM 57% | [1]; at 100.0 µM 50% | [2]; at 1.2 µM -67% | [2]; at 3.7 µM 13% | [2]; at 11.0 µM 16% | [2]; at 33.0 µM 19% | [2]; at 100.0 µM 19% | [3]; at 1.2 µM -1% | [3]; at 3.7 µM -1% | [3]; at 11.0 µM -1% | [3]; at 33.0 µM 0% | [3]; at 100.0 µM 2% | [4]; at 1.2 µM 8% | [4]; at 3.7 µM 21% | [4]; at 11.0 µM 34% | [4]; at 33.0 µM 36% | [4]; at 100.0 µM 37% | [5]; at 1.2 µM 11% | [5]; at 3.7 µM 17% | [5]; [16] 13% | [5]; at 11.0 µM 25% | [5]; at 33.0 µM 29% | [5]; [17] 39% | [5]; at 100.0 µM 46% | [6]; at 1.2 µM 3% | [6]; at 3.7 µM 10% | [6]; [16] -5% | [6]; at 11.0 µM 17% | [6]; at 33.0 µM 27% | [6]; [17] 13% | [6]; at 50.0 µM 33.4% | [6]; at 100.0 µM 32% | [7]; at 1.2 µM 35% | [7]; at 3.7 µM 36% | [7]; at 11.0 µM 40% | [7]; at 33.0 µM 43% | [7]; at 100.0 µM 52% | [8]; [16] 4% | [8]; [17] 55% | [9]; [17] 49% | [9]; at 50.0 µM 63.5% | [10]; at 1.2 µM 4% | [10]; at 3.7 µM 14% | [10]; [16] 61% | [10]; at 11.0 µM 37% | [10]; at 33.0 µM 58% | [11]; at 1.2 µM 6% | [11]; at 3.7 µM 17% | [11]; at 11.0 µM 22% | [11]; at 33.0 µM 39% | [12]; at 1.2 µM 8% | [12]; at 3.7 µM 21% | [12]; at 11.0 µM 24% | [12]; at 33.0 µM 29% | [12]; at 100.0 µM 35% | [13]; at 1.2 µM 17% | [13]; at 3.7 µM 29% | [13]; at 11.0 µM 34% | [13]; at 33.0 µM 31% | [13]; at 100.0 µM 40% | [14]; [16] 2% | [14]; [17] 33% | [15]; at 1.2 µM 7% | [15]; at 3.7 µM 18% | [15]; at 11.0 µM 34% | [15]; at 33.0 µM 34% | [15]; at 100.0 µM 43%
